In PubChem BioAssay (EPA / NIEHS):
The source made the active and inactive calls. Rule for the calls: active = hit-call score of the fitted dose curve at least 0.9, where 1 is the maximum; inactive = score below 0.9.

How the values were obtained:
Settings in all cases: mRNA level, 48 h; actives raise or lower the signal
[1] = read-out: BCL2L11 (gene 10018); test: LTEA_HepaRG_BCL2L11: Life Technologies and Expression Analysis (LTEA) Assay for Bcl-2 (BCL2L11) gene using HepaRG (AID 2283473)
How it was run: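 Human hepatic HepaRG cultures are treated 48 h with test chemicals (maximum 100 uM, 0.5% DMSO vehicle). Expression of BCL2L11 is measured by qRT-PCR against ACTB, GAPDH and POLR2A, with activity in either direction scored relative to vehicle.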

[2] = read-out: Apoptosis regulator Bcl-2 (Homo sapiens) (UniProt P10415); test: LTEA_HepaRG_BCL2: Life Technologies and Expression Analysis (LTEA) Assay for Bcl-2 gene using HepaRG (AID 2283475)
How it was run: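 qRT-PCR of BCL2 transcript, normalized to three housekeeping genes (ACTB, GAPDH, POLR2A), after 48 h chemical exposure of HepaRG cells; concentrations top 100 uM with half-log dilutions, 0.5% DMSO vehicle, duplicates; changes up or down fitted relative to vehicle.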

[3] = read-out: Bcl-2 (BID) gene, BID (gene 637); test: LTEA_HepaRG_BID: Life Technologies and Expression Analysis (LTEA) Assay for Bcl-2 (BID) gene using HepaRG (AID 2283476)
How it was run: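 Duplicate 48 h treatments of HepaRG cells in serum-free induction medium spanned 100 uM downward in half-log steps, 0.5% DMSO. Transcript change quantified by qRT-PCR against three housekeeping genes, fitted up or down versus DMSO.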

[4] = read-out: Caspase-3 (Homo sapiens) (UniProt P42574); test: LTEA_HepaRG_CASP3: Life Technologies and Expression Analysis (LTEA) Assay for cysteine-aspartic acid protease (CASP3) using HepaRG (AID 2283477)
How it was run: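 Transcript-level assay: CASP3 mRNA in human HepaRG after 48 h treatment, eight half-log concentrations from 100 uM in 0.5% DMSO, quantified by qRT-PCR.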

[5] = read-out: Cytochrome P450 (CYP24A1), CYP24A1 (gene 1591); test: LTEA_HepaRG_CYP24A1: Life Technologies and Expression Analysis (LTEA) Assay for Cytochrome P450 (CYP24A1) using HepaRG (AID 2283478)
How it was run: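 Gene expression of CYP24A1 by TaqMan qRT-PCR in HepaRG after 48 h treatment, highest concentration 100 uM; activity fitted in both directions relative to DMSO vehicle.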

[6] = read-out: cysteine-aspartic acid protease (CASP8), CASP8 (gene 841); test: LTEA_HepaRG_CASP8: Life Technologies and Expression Analysis (LTEA) Assay for cysteine-aspartic acid protease (CASP8) using HepaRG (AID 2283480)
How it was run: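 CASP8 transcript measured by TaqMan qRT-PCR with ACTB/GAPDH/POLR2A normalization, after 48 h chemical exposure of HepaRG cells in serum-free induction medium. Eight concentrations, top 100 uM, half-log steps, 0.5% DMSO vehicle; fits in both directions versus DMSO.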

[7] = read-out: Cytochrome P450 (CYP2B6), CYP2B6 (gene 1555); test: LTEA_HepaRG_CYP2B6: Life Technologies and Expression Analysis (LTEA) Assay for Cytochrome P450 (CYP2B6) using HepaRG (AID 2283481)
How it was run: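 Human HepaRG, 48 h dosing, 0.5% DMSO vehicle, top dose 100 uM. CYP2B6 transcript by qRT-PCR, housekeeping-normalized, bidirectional curve fit.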

[8] = read-out: Cytochrome P450 2C19 (Homo sapiens) (UniProt P33261); test: LTEA_HepaRG_CYP2C19: Life Technologies and Expression Analysis (LTEA) Assay for CYP2C19 using HepaRG (AID 2283482)
How it was run: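 Endpoint: CYP2C19 mRNA change, bidirectional fit vs 0.5% DMSO. Cells: HepaRG, 48 h exposure, eight-point series topping at 100 uM. Quantitation: qRT-PCR normalized to ACTB, GAPDH, POLR2A.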

[9] = read-out: CYP2C8 (gene 1558); test: LTEA_HepaRG_CYP2C8: Life Technologies and Expression Analysis (LTEA) Assay for CYP2C8 using HepaRG (AID 2283483)
How it was run: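 CYP2C8 expression measured by TaqMan qRT-PCR and normalized to three housekeeping genes. HepaRG cultures were treated for 48 h with an eight-point half-log series topping at 100 uM, vehicle 0.5% DMSO, duplicates; fitted both directions against DMSO.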

[10] = read-out: CYP2C9 (gene 1559); test: LTEA_HepaRG_CYP2C9: Life Technologies and Expression Analysis (LTEA) Assay for CYP2C9 using HepaRG (AID 2283484)
How it was run: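 CYP2C9 transcript level, quantified by TaqMan qRT-PCR against three housekeeping genes, was fitted bidirectionally relative to 0.5% DMSO. HepaRG cultures were treated 48 h, in duplicate, at eight half-log concentrations topping at 100 uM.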

[11] = read-out: CYP2E1 (gene 1571); test: LTEA_HepaRG_CYP2E1: Life Technologies and Expression Analysis (LTEA) Assay for CYP2E1 using HepaRG (AID 2283485)
How it was run: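 CYP2E1 transcript measured by Fluidigm qRT-PCR against three housekeeping genes in human HepaRG cells treated 48 h (top 100 uM, half-log steps, 0.5% DMSO vehicle). Gain or loss fitted relative to DMSO baseline.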

[12] = read-out: CYP4A11 (gene 1579); test: LTEA_HepaRG_CYP4A11: Life Technologies and Expression Analysis (LTEA) Assay for CYP4A11 using HepaRG (AID 2283486)
How it was run: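 Human hepatic HepaRG cultures receive duplicate 48 h exposures across a concentration-response series topping at 100 uM. Expression changes in CYP4A11 are measured by qRT-PCR relative to DMSO controls.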

[13] = read-out: Cytochrome P450 3A4 (Homo sapiens) (UniProt P08684); test: LTEA_HepaRG_CYP3A4: Life Technologies and Expression Analysis (LTEA) Assay for CYP3A4 using HepaRG (AID 2283487)
How it was run: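 HepaRG, 48 h exposure, 8-pt CRC from 100 uM (half-log), 0.5% DMSO, duplicates; serum-free induction medium. Readout: CYP3A4 mRNA, qRT-PCR, ACTB/GAPDH/POLR2A normalization. Bidirectional fit vs DMSO.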

[14] = read-out: DNA damage-inducible transcript 3 (DDIT3), DDIT3 (gene 1649); test: LTEA_HepaRG_DDIT3: Life Technologies and Expression Analysis (LTEA) Assay for DNA damage-inducible transcript 3 (DDIT3) using HepaRG (AID 2283488)
How it was run: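 DDIT3 transcript was quantified by qRT-PCR with ACTB/GAPDH/POLR2A normalization after 48 h chemical treatment of differentiated HepaRG cells in 0.5% DMSO. Dosing was eight-point, half-log, top 100 uM, duplicate wells. Curves fitted bidirectionally versus DMSO.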

[15] = read-out: Pro-epidermal growth factor (Homo sapiens) (UniProt P01133); test: LTEA_HepaRG_EGF: Life Technologies and Expression Analysis (LTEA) Assay for Epidermal growth factor (EGF) using HepaRG (AID 2283489)
How it was run: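 Concentration-response mRNA assay: HepaRG cells dosed 48 h (max 100 uM, 0.5% DMSO), EGF measured by qRT-PCR and normalized to ACTB/GAPDH/POLR2A.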

[16] = read-out: Early growth response protein 1 (EGR1) transcription factor, EGR1 (gene 1958); test: LTEA_HepaRG_EGR1: Life Technologies and Expression Analysis (LTEA) Assay for Early growth response protein 1 (EGR1) transcription factor using HepaRG (AID 2283490)
How it was run: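 EGR1 transcript levels quantified by qRT-PCR (Fluidigm arrays) against three housekeeping genes after 48 h chemical exposure of HepaRG cells. Eight-point half-log series topping at 100 uM, 0.5% DMSO vehicle, analyzed for gain or loss.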

[17] = read-out: Ezrin (EZR), EZR (gene 7430); test: LTEA_HepaRG_EZR: Life Technologies and Expression Analysis (LTEA) Assay for Ezrin (EZR) using HepaRG (AID 2283491)
How it was run: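 Read-out is EZR transcript level by qRT-PCR, normalized to three housekeeping genes and fitted bidirectionally against the DMSO control. Human HepaRG cells received test chemicals for 48 h at eight half-log concentrations up to 100 uM in 0.5% DMSO.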

[18] = read-out: Cytochrome P450 3A7 (Homo sapiens) (UniProt P24462); test: LTEA_HepaRG_CYP3A7: Life Technologies and Expression Analysis (LTEA) Assay for CYP3A7 using HepaRG (AID 2283492)
How it was run: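 qRT-PCR of CYP3A7 in HepaRG lysates after 48 h treatment; concentration-response (8 points, max 100 uM) analysed bidirectionally relative to 0.5% DMSO controls.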

Measured: AC50

Sequence of Cytochrome P450 3A7 (Homo sapiens) (P24462 whole entry, looked up): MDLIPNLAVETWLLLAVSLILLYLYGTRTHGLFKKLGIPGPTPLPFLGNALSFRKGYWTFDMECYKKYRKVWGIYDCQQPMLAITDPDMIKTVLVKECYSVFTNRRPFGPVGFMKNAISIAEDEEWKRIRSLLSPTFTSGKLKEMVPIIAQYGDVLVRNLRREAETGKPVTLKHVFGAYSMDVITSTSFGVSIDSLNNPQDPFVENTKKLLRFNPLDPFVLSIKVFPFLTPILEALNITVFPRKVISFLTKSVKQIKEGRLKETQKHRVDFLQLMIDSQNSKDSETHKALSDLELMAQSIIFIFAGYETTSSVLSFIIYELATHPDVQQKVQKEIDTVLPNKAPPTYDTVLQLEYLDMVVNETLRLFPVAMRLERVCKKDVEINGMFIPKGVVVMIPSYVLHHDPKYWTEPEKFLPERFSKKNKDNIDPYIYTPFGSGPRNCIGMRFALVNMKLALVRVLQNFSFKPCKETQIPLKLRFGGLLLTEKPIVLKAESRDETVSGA
Sequence of Caspase-3 (Homo sapiens) (P42574 whole entry, looked up): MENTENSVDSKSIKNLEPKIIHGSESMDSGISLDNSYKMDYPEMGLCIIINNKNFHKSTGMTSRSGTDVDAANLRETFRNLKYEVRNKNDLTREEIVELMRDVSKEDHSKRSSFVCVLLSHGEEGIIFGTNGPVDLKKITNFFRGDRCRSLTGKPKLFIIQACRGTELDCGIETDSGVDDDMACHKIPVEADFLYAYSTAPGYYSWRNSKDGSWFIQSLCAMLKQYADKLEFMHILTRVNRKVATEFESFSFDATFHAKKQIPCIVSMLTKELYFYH
Sequence of Apoptosis regulator Bcl-2 (Homo sapiens) (P10415 whole entry, looked up): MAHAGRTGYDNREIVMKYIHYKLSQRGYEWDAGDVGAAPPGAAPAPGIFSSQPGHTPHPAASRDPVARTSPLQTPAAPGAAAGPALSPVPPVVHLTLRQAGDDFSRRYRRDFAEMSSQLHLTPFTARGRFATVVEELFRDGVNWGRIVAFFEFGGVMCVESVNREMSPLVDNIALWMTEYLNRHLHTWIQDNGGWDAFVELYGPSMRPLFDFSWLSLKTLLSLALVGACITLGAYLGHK
Sequence of Cytochrome P450 3A4 (Homo sapiens) (P08684 whole entry, looked up): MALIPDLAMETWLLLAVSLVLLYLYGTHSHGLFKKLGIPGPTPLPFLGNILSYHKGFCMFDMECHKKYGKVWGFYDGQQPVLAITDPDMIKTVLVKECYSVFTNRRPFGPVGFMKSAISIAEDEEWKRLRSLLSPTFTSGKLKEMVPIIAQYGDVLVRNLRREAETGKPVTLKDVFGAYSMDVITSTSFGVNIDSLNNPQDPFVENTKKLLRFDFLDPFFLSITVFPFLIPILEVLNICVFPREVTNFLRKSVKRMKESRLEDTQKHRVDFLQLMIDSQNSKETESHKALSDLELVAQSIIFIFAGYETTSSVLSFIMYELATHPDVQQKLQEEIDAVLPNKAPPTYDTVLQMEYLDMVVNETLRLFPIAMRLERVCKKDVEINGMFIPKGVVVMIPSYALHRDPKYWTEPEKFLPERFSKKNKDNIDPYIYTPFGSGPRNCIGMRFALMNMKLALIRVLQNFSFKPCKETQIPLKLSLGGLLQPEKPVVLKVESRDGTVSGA
Sequence of Cytochrome P450 2C19 (Homo sapiens) (P33261 whole entry, looked up): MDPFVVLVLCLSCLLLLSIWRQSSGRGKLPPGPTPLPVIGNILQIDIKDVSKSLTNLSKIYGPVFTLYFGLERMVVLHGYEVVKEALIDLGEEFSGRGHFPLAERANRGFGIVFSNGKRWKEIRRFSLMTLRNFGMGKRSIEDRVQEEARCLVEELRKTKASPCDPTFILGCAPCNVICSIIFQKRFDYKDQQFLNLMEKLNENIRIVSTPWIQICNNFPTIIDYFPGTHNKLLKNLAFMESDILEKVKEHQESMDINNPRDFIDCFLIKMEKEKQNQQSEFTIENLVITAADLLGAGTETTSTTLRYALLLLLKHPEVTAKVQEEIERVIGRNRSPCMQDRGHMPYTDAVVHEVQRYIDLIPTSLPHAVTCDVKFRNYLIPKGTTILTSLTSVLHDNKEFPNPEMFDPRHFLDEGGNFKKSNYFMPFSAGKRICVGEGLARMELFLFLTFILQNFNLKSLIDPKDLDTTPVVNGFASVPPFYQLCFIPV

CCOc1ccc2[nH]cc(C(=O)NCc3ccccc3)c(=O)c2n1
active: [2] 0.662 µM | [11] 63 µM | [12] 76.5 µM | [13] 29.2 µM
inactive: all other assays above

OCc1ccccc1
not listed: [2]
inactive: all other assays above

CCCOc1ccc(S(=O)(=O)N2CCN(CC)CC2)cc1-c1nc2c(CC)n(Cc3ccccn3)nc2c(=O)[nH]1
active: [7] 5.14 µM | [8] 18.2 µM | [9] 3.5 µM | [11] 4.54 µM | [12] 30.9 µM | [13] 2.11 µM | [14] 69.6 µM | [18] 1.22 µM
inactive: all other assays above

O=C(O)c1cccc(C[C@@H]2COc3ccc(OCc4nc5cc(F)ccc5s4)cc3[C@@H]2O)c1
active: [7] 92 µM | [8] 83.9 µM | [9] 84.2 µM | [10] 81.6 µM | [11] 71.7 µM | [12] 85.9 µM | [13] 78.2 µM | [18] 82.2 µM
inactive: all other assays above
